Data as given in PubChem BioAssay.

Test: P. aeruginosa biofilm formation inhibitors, primary screen, strain PAO1, LB-PBS medium, absorbance 600 nm (AID 1176); further: test concentration not given here
Conditions: P. aeruginosa PAO1 growth/biofilm, A600, 12 h; higher = more signal; call rule not given here

z-score, inactive:
COCCOC(=O)N1C(=O)[C@@]2(c3cc(C#CCC(C(=O)OC)C(=O)OC)ccc31)[C@H](C(N)=O)[C@H]1C(=O)O[C@H](c3ccccc3)[C@H](c3ccccc3)N1[C@@H]2c1ccccc1OCCO 3.05
C=C(COC)/C(=C/C[C@@H](OC(C)=O)c1cccc(OCCO)c1)c1cnc2ccccc2c1 0.203
CC(C)[Si](C#Cc1ccccc1)(O[C@H](c1ccccc1)c1cn(Cc2ccccc2)nn1)C(C)C -0.571
C[C@]1(C(=O)O)c2ccccc2C(=O)N(Cc2cc(C(F)(F)F)cc(C(F)(F)F)c2)[C@H]1c1ccc(CO)cc1 -0.0528
[N-]=[N+]=NCc1ccccc1[C@H]1OC(c2ccc(OCCCO)cc2)=N[C@@]1(CCS(=O)(=O)c1ccccc1)C(=O)NCCN1CCOCC1 1.13
C=CC[C@@]1(C(=O)NCCCOC)N=C(c2ccc(OCCCO)cc2)O[C@@H]1c1ccccc1CN=[N+]=[N-] -0.248
CC(=O)NCCCC[C@@H]1NC(=O)[C@H]2C[C@@H](C(=O)O)[C@@H](c3cccc(OCCO)c3)N2C1=O 0.118
C=CCNC(=O)[C@H]1[C@@H]2C(=O)O[C@@H](c3ccccc3)[C@@H](c3ccccc3)N2[C@@H](c2ccc(O)cc2)[C@]12C(=O)Nc1ccccc12 1.15
Cc1ccc(S[C@]2(C(=O)NC(C)C)CC(=O)N(Cc3ccccc3)[C@@H]2c2ccc(CO)cc2I)cc1 0.003
COC(=O)c1ccc(OC)c(/C=C\CC(OC(=O)c2ccncc2)c2ccccc2)c1 (stereo not given) 0.792
COc1ccc([Si](C)(C)[C@H]2[C@H](CC(=O)N(CCO)Cc3ccccc3)O[C@@]3(C(=O)N(Cc4ccc(N5C(=O)c6cccc7cccc5c67)cc4)c4ccccc43)[C@@H]2C)cc1 0.319
C=C(C)C1CN([C@H](CO)c2ccccc2)C(=O)/C1=C\c1ccccc1 (stereo not given in full) -0.234
C[N+](C)(C)CCCC[C@@H]1NC(=O)[C@H]2C[C@@H](C(=O)NCCCCCN)[C@@H](c3ccc(O)cc3)N2C1=O -1.14
CC(=O)NCCCC[C@@H]1NC(=O)[C@H]2C[C@@H](C(=O)NCCCCCN)[C@@H](c3ccc(O)cc3)N2C1=O -0.13
O=C1c2ccccc2[C@](Cc2ccccc2I)(C(=O)NCCN2CCOCC2)[C@H](c2ccc(CO)cc2)N1Cc1ccccc1C(F)(F)F 0.0435
CCOC(=O)C[C@H]1[C@H](OC(=O)c2ccc(-c3ccccc3)cc2)[C@@H](NC(=O)c2ccc(-c3ccccc3)cc2)c2cc(OCCCO)ccc2N1C(=O)c1ccccc1 0.0307
COC(=O)C1=CC(CCCO)=CC(c2ccc(CN3CCCC3)cc2)N(C)C=C1C(=O)OC (stereo not given) 0.543
CCCC1(C(=O)OC)C=C2C(=C(C(C)C)C(=O)C2C)CN1 (stereo not given) 0.495
C=CCOC(=O)[C@H]1[C@@H]2C(=O)O[C@@H](c3ccccc3)[C@@H](c3ccccc3)N2[C@@H](c2ccc(OCCOC(=O)[C@H]3C[C@H]4C(=O)NCC(=O)N4[C@H]3c3cccc(OCCO)c3)cc2)[C@]12C(=O)Nc1ccc(I)cc12 1.88
C=CCNC(=O)[C@H]1[C@@H]2C(=O)O[C@@H](c3ccccc3)[C@@H](c3ccccc3)N2[C@@H](c2ccc(O)cc2)[C@]12C(=O)N(C(=O)OCCOC)c1ccc(C#Cc3ccc(OC)cc3)cc12 0.485
CS(=O)(=O)CCOC(=O)C1=CC(CCCO)=CC(C2CC2)N(Cc2sc3ccccc3c2Cl)C=C1C(=O)OCCS(C)(=O)=O (stereo not given) 0.0478
CC(C)(C)OC(=O)CC[C@@]1(C(=O)N2CCOCC2)N=C(c2ccc(OCCCO)cc2)O[C@@H]1c1ccccc1CN=[N+]=[N-] 0.342
CN1C(=O)C2C=CC(C(O)c3ccc(I)cc3)N(N(c3ccccc3)c3ccccc3)C2C1=O (stereo not given) 0.944
CC(C)(C)OC(=O)N1[C@@H](C=C(Br)Br)COC1(C)C -0.677
CCCN1C(=O)[C@@]2(c3ccc([N+](=O)[O-])cc3)CC(=O)N(C3CCCCC3)[C@@H]2c2ccc(CO)cc21 0.944
C=CCNC(=O)[C@H]1[C@@H]2C(=O)O[C@@H](c3ccccc3)[C@@H](c3ccccc3)N2[C@@H](c2ccc(OCCO)cc2)[C@]12C(=O)N(C(=O)OCCOC)c1ccc(C#CCC(C(=O)OC)C(=O)OC)cc12 1.5
CN1C(=O)C2C=CC(C(O)COCc3ccccc3)N(Nc3ccc([N+](=O)[O-])cc3[N+](=O)[O-])C2C1=O (stereo not given) 0.558
COC(=O)C1=CC(c2ccc(CO)cc2)=CC(C2CC2)N(Cc2cc3c(cc2Br)OCO3)C=C1C(=O)OC (stereo not given) 0.158
C=CC[C@H](O)c1ccc(O)c(F)c1 0.131
COc1ccc(C(O)C2C=CC3C(=O)N(c4ccccc4)C(=O)C3N2Nc2ccccc2F)c2ccccc12 (stereo not given) 1.15
C=C(COC)C(=O)CC[C@@H](OC(=O)c1ccccc1-c1ccccc1C(=O)O)c1ccccc1OCCO 2.1
COC(=O)C(CC#Cc1ccc2c(c1)[C@]1(C(=O)N2)[C@H](C(=O)N2CCCCCCC2)[C@H]2C(=O)O[C@H](c3ccccc3)[C@H](c3ccccc3)N2[C@@H]1c1ccc(OCCO)cc1)C(=O)OC 2.05
C[C@H]1C2[C@H](Cc3ccccc3)NC(=O)[C@]23C(=O)N[C@@H](Cc2ccccc2)C(=O)N2CCC[C@H]2C(=O)NC/C=C/CC/C=C/C3[C@@H]2O[C@]12C (stereo not given in full) 0.355
CCCC[C@@H](O)C1=C(C)Cn2c(=O)n(-c3ccccc3)c(=O)n2[C@H]1CO 0.413
CC(C)c1ccc(NN2C(C(O)C3CCCCC3)C=CC3C(=O)N(c4ccccc4)C(=O)C32)cc1 (stereo not given) 1.52
